TROY NFkB inh: inhibitors of TROY-dependent NF-kB signaling. Q293 LMP1-TROYcd NF-kB luciferase reporter, 4 h. inhibition, % at 10 µM. AID 1347056. 360,000 compounds, 0.98% hits;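 active = compounds whose plate-normalised and pattern-corrected inhibition of the luciferase reporter signal at the single screening dose is 50% or more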
LGR2 inh: Drosophila LGR2 receptor signaling inhibition; 380,000 compounds, 0.35% hits; AID 720647; HEK293 LGR2, CRE-luciferase, bursicon-stimulated, 4 h; inhibition, % at 9.99 µM;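 active = drop in luminescence signal, shown as inhibition above about 50% in the replicate tests, limit read from the data, passing the limit was not always enough; inconclusive = probably only some replicates passing the limit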;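 note: agonist challenge used bursicon conditioned medium at about half maximal strength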
EWS-Fli inh: inhibitors of EWS/Fli oncoprotein transcriptional activity; AID 651661; 350,000 compounds, 0.67% hits; A673 NR0B1-luciferase reporter, viability-normalised; inhibition, % at 12.6 µM;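 active = mean inhibition of at least 50% after viability correction, with every replicate also passing that limit; inconclusive = mean reaches 50% but only one of two replicates passes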;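 note: firefly luciferase signal divided by Alamar Blue viability fluorescence both relative to DMSO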
TWEAK-Fn14 inh: TWEAK-Fn14 signaling inhibition; TWEAK-stimulated Fn14 reporter cells, luciferase luminescence, 8 h; inhibition, % at 10 µM; 360,000 compounds, 2% hits; in the data active = inhibition above about 50%
LMP1 NFkB inh: inhibitors of Epstein-Barr LMP1-induced NF-kappaB reporter; LMP1-induced NF-kappaB luciferase reporter cells, luminescence; inhibition, % at 12.5 µM; 350,000 compounds, 0.69% hits; AID 504558; in the data active = inhibition above about 41%; inconclusive = no clear call, values can overlap the other calls;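 note: 0% = neutral control wells and 100% = reference inhibitor control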
The depositor's hits bear a star; u = inconclusive; x = no result shown; ! = a repeat was not active. Sampled rows, rich in hits. Any-hit rate of the full collection: about 2.6%.

SMILES	TROY NFkB inh	LGR2 inh	EWS-Fli inh	TWEAK-Fn14 inh	LMP1 NFkB inh
CN1C(=O)c2cc(NC(=O)C3CCCCC3)ccc2OC[C@@H]2O[C@@H](CC(=O)NCC3CCCCC3)CC[C@@H]21	x	-5	2	x	x
Cn1c(=O)c([N+](=O)[O-])c(Cl)c2ccccc21	23	-8	61*	-21	14
CCn1c(SCC(=O)N/N=C/c2c[nH]c3ccccc23)nnc1-c1ccc(C(C)(C)C)cc1	23	7	13	60*	-10
C[C@H]1CN([C@@H](C)CO)C(=O)c2cccc(NS(=O)(=O)c3ccc(F)cc3)c2O[C@@H]1CN(C)Cc1ccc(Cl)c(Cl)c1	x	-3	-8	x	x
O=C(CCN1CCN(c2ccccc2)CC1)c1ccc(Cl)cc1	5	2	4	3	7
C[C@]12CC[C@@H]3c4ccc(OS(=O)(=O)O)cc4CC[C@H]3[C@@H]1CCC2=O	-7	18	2	-23	66*!
O=C(/C=C/c1ccccc1)Nc1cccc(C(=O)O)c1	-21	103*	86*	41	80*
CN(C)c1ccc(N=Nc2cccc(F)c2)cc1	19	32	-96	52*	-29
C[C@@H]1CCCCO[C@@H](CN(C)Cc2ccccc2)[C@@H](C)CN([C@H](C)CO)C(=O)c2cc(NS(=O)(=O)c3cccs3)ccc2O1	x	-10	-14	x	x
Cc1nc(-c2ccc(NC(=O)/C=C\C(=O)O)cc2)cs1	61*	-32	-1	20	-5
CCOc1cccc(-c2c(C(=O)N/N=C(\C)c3ccccn3)nnn2-c2nonc2N)c1	10	35	x	-13	65*
Cc1ccnc(Nc2nc(-c3ccccc3)cs2)c1	8	17	-109	53*	-54
COc1ccc(Cl)c2sc(N(CCN(C)C)C(=O)CCS(=O)(=O)c3ccc(C)cc3)nc12	-51	0	9	-3	-8
O=C(Nc1ccccc1)N1CCCCN2[C@@H](CO)[C@@H](c3ccc(-c4ccccc4)cc3)[C@@H]2C1	x	27	65*	x	x
O=C(/C=C\Nc1ccccc1Br)c1ccc2c(c1)OCO2	47	79*	75*	61*	13
C[C@H]1CN([C@@H](C)CO)C(=O)c2cc(NC(=O)Cc3cn(C)c4ccccc34)ccc2O[C@@H]1CN(C)S(=O)(=O)c1ccccc1	x	x	8	x	x
Cc1ccc(C)c(C(=O)Cn2ncc(Cl)c(Cl)c2=O)c1	3	-4	x	68*	-98
CCOC(=O)CSc1nc2ccccc2c(=O)n1NC(=O)c1ccccc1	-5	x	x	13	-8
Cc1noc(C)c1NC(=O)Nc1ccc2c(c1)C(=O)N([C@@H](C)CO)C[C@@H](C)[C@H](CN(C)C(=O)c1ccccc1)OCCCC[C@H](C)O2	x	-7	3	x	x
O=C(NC1CCCCC1)c1csnn1	-12	8	-7	7	89*
Cc1ccc(S(=O)(=O)Nc2ccc3c(c2)C(=O)N([C@H](C)CO)C[C@@H](C)[C@@H](CN(C)S(C)(=O)=O)OCCCC[C@H](C)O3)cc1	x	0	-10	x	x
O=C(CSc1nnc(-c2ccc(F)cc2)c2ccccc12)Nc1ccccc1	0	7	63*	13	-13
CC(C)C#Cc1ccc2c(c1)O[C@H](CN(C)C(=O)c1ccccn1)[C@@H](C)CN([C@@H](C)CO)S2(=O)=O	x	-1	6	x	x
O=C(Nc1ccc(NC(=O)c2ccco2)nc1)c1ccccn1	-40	x	x	52*	16
COc1ccc(C)cc1Nc1c2c(nc3ccccc13)CCC2	35	-6	53*	0	14
SMILES	TROY NFkB inh	LGR2 inh	EWS-Fli inh	TWEAK-Fn14 inh	LMP1 NFkB inh
CC1=NOC(=O)/C1=C\c1ccc(-c2cccc(Cl)c2)o1	57*	x	x	67*	-6
C[C@@H]1CCCCO[C@H](CN(C)CC2CC2)[C@H](C)CN([C@H](C)CO)C(=O)c2cc(NC(=O)NC3CCCCC3)ccc2O1	x	-1	-4	x	x
CCC(=O)N1CC2(C1)[C@H](c1ccccc1)[C@@H](CO)N2C(=O)c1cccnc1	x	-7	0	x	x
COC(=O)c1ccc(-c2nc(O)c(C)s2)cc1	3	-2	5	6	3
COC(=O)C1=C(C)N(Cc2cccc(C(F)(F)F)c2)C(=NCc2ccc(C(F)(F)F)cc2)NC1c1ccccc1 (stereo not drawn)	x	15	52*	x	x
Cc1cc(NCCCn2ccnc2)n2ncc(-c3ccc(Cl)cc3)c2n1	70*	x	x	68*	-33
O=C(/C=C/c1ccco1)Oc1cc(Br)cc(/C=N/NC(=O)c2ccccc2O)c1	-10	-8	-3	2	61*
Cc1ccccc1NC1=C(C(=O)c2ccccc2)N(C)S(=O)(=O)c2ccccc21	17	x	x	20	0
CC[n+]1c(/C=C/N(C)c2ccccc2)n(-c2ccccc2)c2ccc(-c3nc4ccccc4s3)cc21	64*	x	x	107*	51*
O=C(C[C@H]1CC[C@@H]2[C@H](COC[C@@H](O)CN2C(=O)c2ccncc2)O1)NCc1ccc(-c2ccccc2)cc1	x	-9	-1	x	x
COc1ccc(C2=Nn3c(nnc3-c3ccccc3F)SC2)cc1OC1CCCC1	41	-86	-66	12	55*
Cc1ccc(S(=O)(=O)N2CCC[C@H]2C(=O)Nc2ccccc2C)cc1	9	12	8	-13	70*
CCCN(CCC)S(=O)(=O)c1ccc(N2CCCC2=O)c([N+](=O)[O-])c1	-5	9	2	-18	-39
C[C@@H]1CN([C@H](C)CO)C(=O)c2ccccc2-c2ccccc2CO[C@@H]1CN(C)S(=O)(=O)c1ccsc1	x	2	-4	x	x
Cc1sc(NC(=O)/C=C/c2ccc(C(C)C)cc2)c(C#N)c1C	-21	x	x	12	-6
COc1ccccc1C1=NNC(=Nc2cccc(S(=O)(=O)N(C)C)c2)SC1	16	8	41	50*	-2
Cc1cc(C(=O)N/N=C/c2ccc([N+](=O)[O-])cc2)c2ccccc2n1	29	15	51*	9	7
CC(C)(C)[S@](=O)N1Cc2cc(C(=O)NCc3ccccc3F)nc(-c3cccc(-c4ccncc4)c3)c2[C@@H]1CCO	x	-9	9	x	x
COCC#Cc1ccc([C@H]2[C@@H](CO)N3CCCCN(S(=O)(=O)c4ccc(OC)cc4)C[C@@H]23)cc1	x	10	11	x	x
C[C@@H]1CCCCO[C@@H](CN(C)C(=O)C2CCCCC2)[C@H](C)CN([C@H](C)CO)C(=O)c2cc(NC(=O)C3CCCCC3)ccc2O1	x	-7	17	x	x
O=c1c([N+](=O)[O-])cn(Cc2ccccc2)c(=O)n1Cc1ccccc1	-16	25	1	6	68*
C[C@@H]1CN([C@@H](C)CO)C(=O)c2cc(NC(=O)c3ccncc3)ccc2O[C@@H]1CN(C)Cc1ccc2c(c1)OCO2	x	20	-2	x	x
COc1cc(/C=C/C(=O)OCC(=O)NC(C)c2ccccc2)cc(OC)c1OC (stereo not drawn)	1	-17	1	57*	-2
COc1ccc(S(=O)(=O)N[C@@H]2CC[C@@H](CCn3cc(C(C)C)nn3)O[C@H]2CO)cc1	x	-2	-16	x	x
CN(C)CCCN(C(=O)c1ccc(S(=O)(=O)N2CCc3ccccc3C2)cc1)c1nc2ccc(F)cc2s1	0	12	58*	-208	-39
COc1ccc(CNC(=O)C[C@H]2C=C[C@H](NS(=O)(=O)c3cccc(OC)c3)[C@@H](CO)O2)cc1	x	2	3	x	x
COc1ccccc1N1C(C)=CC(=C(C#N)c2nc3ccccc3s2)C=C1C	72*	x	42	83*	28
COc1ccc(-c2cc(C(=O)N3CCCCCC3)no2)cc1	-10	8	-65	28	-15
